From PubChem
Sampled rows, rich in hits. Any-hit rate of the full collection: about 2.1%.
Abeta yeast res – restores growth of yeast expressing A-beta42 peptide; yeast expressing A-beta42, growth rescue, OD600, 48 h; response scale: 0% DMSO, 100% iron-clioquinol control; Potency, µM (series often up to 46.1 µM), actives largely listed as activators; 410,000 tested, 0.063% active; AID 1347071; note: nearly all actives have a fitted effect of over 55% in size
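Growth rescue measured by 600 nm absorbance after 48 h yeast culture at 30 C with compound. Values normalized between DMSO and an equimolar ferric chloride plus clioquinol control.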
A-T KAP1 phos – candidate therapy for ataxia-telangiectasia | F2112 A-T fibroblasts, KAP-1 phosphorylation AlphaLISA; neocarzinostatin DNA damage 30 min before lysis | Potency, µM (series often up to 57.5 µM), for inactives: at the top dose activation, actives largely listed as activators | 320,000 tested, 0.19% active; note: % of control where 0% means no effect; nearly all actives have a fitted effect of over 45% in size
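hTERT-immortalized A-T patient fibroblasts (F2112), 500 cells/well in OPTI-MEM, 1% FBS, got compounds for 60 min, then NCS for 30 min at 37C. Lysates were then assayed for phospho-KAP-1 by AlphaLISA (anti-pKAP1 donor, anti-KAP1 acceptor beads), 6 hr at 25C.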
Mito fusion yeast – blocks mitochondrial division or promotes mitochondrial fusion; 320,000 tested, 0.23% active; S. cerevisiae fusion-defective mutant growth rescue, CellTiterGlo 48 h; Potency, µM (doses to about 46.1 µM), inactives show at the highest dose growth rescue (activation), most hits filed as activators; AID 485298; note: % of control where 0% means no effect; nearly all actives have a fitted effect of over 45% in size
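Luminescent cell viability in 1536-well qHTS format served as the measure of rescued growth in ts fusion-mutant S. cerevisiae cultured on non-fermentable YPEG for 48 hours at 37C.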
GRP78 ERSR act – induces the endoplasmic reticulum stress response in human glioma cells; U87-MG GRP78 promoter luciferase reporter, 16 h; 420,000 tested, 0.02% active; Potency, µM, for the others: top-dose activation, usual class: activators; AID 602332; note: series mostly up to about 76 µM; % of control where 0% means no effect; nearly all actives have a fitted effect of over 35% in size
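Stably transfected U87-MG glioma cells carrying a GRP78-based luciferase sensor; 16 h compound incubation. Luminescence end-point read 10 min after Bright-Glo addition at room temperature.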
aSyn yeast inh – inhibitors of alpha-synuclein toxicity in yeast. Yeast expressing alpha-synuclein, growth rescue, BacTiter-Glo, 24 h. Potency, µM (top dose mostly 46.1 µM), inactives show at the highest dose growth rescue (activation), most hits filed as activators. 370,000 tested, 0.14% active; note: % of control where 0% means no effect; nearly all actives have a fitted effect of over 65% in size
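Readout is rescue of growth in alpha-synuclein-expressing yeast, so inhibitors of toxicity appear as activators. Growth after 24 hr at 30 deg C in galactose medium is quantified by luminescence.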
TDP-43 yeast inh – rescues yeast growth from TDP-43 toxicity. TDP-43 expressing yeast growth rescue, BacTiter-Glo, 24 h. Potency, µM (series often up to 46.1 µM), without a hit: at the top dose growth rescue (activation), actives largely listed as activators. 410,000 tested, 1.8% active. AID 652104; note: % of control where 0% means no effect; nearly all actives have a fitted effect of over 50% in size
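Galactose-induced TDP-43 yeast, OD600=0.02, compound pinned; 24 hr, 30 deg C; BacTiter-Glo luminescence for growth. Inhibitors of TDP-43 toxicity read as activators.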
Active calls of the source: *; i = inactive; ? = inconclusive; · = no result given; [ ] = another dose, or the depositor's remark. Calls come from the whole dose curve; as a rule, active = well fitted curve in the direction sought with a large enough effect; inconclusive = small, poorly fitted or top-dose-only effect, or another doubt; inactive = no such curve, though single readings can be large; an effect the other way counts as inactive or inconclusive. Potency is the fitted concentration of half-maximal effect.

SMILES	Abeta yeast res	A-T KAP1 phos	Mito fusion yeast	GRP78 ERSR act	aSyn yeast inh	TDP-43 yeast inh
CCC1CN(CC(=O)NCc2cc(C)n(C)n2)Cc2cc(OC)ccc2O1 (configuration not stated)	·	·	·	-2%	·	·
COC(=O)c1sccc1S(=O)(=O)N(CC(=O)NCc1ccc(C)cc1)c1ccc(C)cc1	i	·	·	0%	·	10%
O=C(/C=C/c1ccc(F)cc1)N1CCCc2ccccc21	i	1%	-5%[9.22 µM]	-3%	3%	18µM*
O=C1CCCc2cc(S(=O)(=O)NCC3CCC(C(=O)Nc4ccc(Cl)cc4)CC3)ccc2N1 (configuration not stated)	i	·	·	4%	·	9%
CC(C)(C)c1onc(OCP(=O)(O)O)c1CC(N)C(=O)O (configuration not stated)	·	·	-10%	-5%	-2%	·
COc1ccccc1CN(C)CC(=O)Nc1cccc(S(=O)(=O)N2CCCCC2)c1	i	-2%	-4%	-3%	1%	3.2µM*
O=S(=O)(c1ccccc1)c1nc(NCc2ccccc2)sc1Cl	i	18%	?	-6%	-1%	20µM*
COc1ccc(-c2nc(NC(=O)Cn3cnnn3)sc2C)cc1	i	3%	-7%	-1%	-13%	25%
COc1cccc(NC(=O)N2CCC(CN3CCOCC3)CC2)c1	i	·	·	-1%	·	-9%
Cc1ccc(Cn2cc(C(=O)c3ccc(C)cc3)c(=O)c3ccc(C)nc32)cc1	i	·	·	1%	·	25%
COc1ccc(N2CCN(C(=O)CSc3nc(C)cs3)CC2)cc1	i	-14%	0%	0%	2%	0%
O=C(O)c1ccc(Nc2nc(-c3ccccc3)nc3ccccc23)cc1	i	1%	19%	1%	-18%	22µM*
O=C(NC(=S)Nc1ccc(S(=O)(=O)NC2CCCCC2)cc1)c1cccs1	?	3%	4%	-5%	?	22µM*
O=C(CN1C(=O)CCc2cc(S(=O)(=O)N3CCOCC3)ccc21)NCc1ccc(F)cc1	i	·	·	-2%	·	19%
Cc1ccccc1C(=O)Nc1ccc(Br)cn1	i	13%	6%	3%	-2%	-3%
CC(C)(O)C#Cc1ccc(CN2CCc3nnc(CCNC(=O)c4ccco4)n3CC2)cc1	·	·	·	-2%	·	·
O=C(Nc1cc(C(F)(F)F)ccc1-n1cncn1)c1ccc(Br)cc1	i	-1%	3%	-7%	7%	?
COc1ccc(OC)c(-c2ccnc(-n3ncc(C(=O)N(C)CCc4ccccn4)c3C)n2)c1	·	·	·	0%	·	·
CCOC(=O)c1c(C)n(-c2ccccc2)c2ccc(OC(=O)c3cc(OC)cc(OC)c3)cc12	i	·	·	2%	·	27%
Cc1cc(Br)c(NC(=O)COC(=O)C2CCCCC2)c(Br)c1	i	20%	·	-4%	0%	16µM*
CC1CN(c2nc(N(C)c3ccccc3)nc(N)c2[N+](=O)[O-])CC(C)O1 (configuration not stated)	i	-6%	9%	2%	13%	2%
C=CCn1c(SCC(=O)N2CCc3ccccc3C2)nc2sc(CC)cc2c1=O	i	-5%	?	-1%	-8%	-20%
O=C(NCCc1ccccc1)c1nc2ncccn2n1	i	·	-1%	-1%	-1%	-8%
CCOc1ccccc1N1CCN(C(=O)c2cc3ccccc3cc2OC)CC1	i	-3%	6%	-5%	7%	14µM*
Cc1cccc(/C(N)=N/OC(=O)c2cccnc2)c1	i	7%[11.5 µM]	3%	-6%	-8%	11µM*
COc1cc(=O)n2c(c1C(=O)N(C)Cc1nonc1C)CCN(Cc1cc(C)c(C)cc1C)CC2	·	·	·	-3%	·	·
COc1cc(C(=O)NCc2nc3cccnc3n2Cc2ccc(C)cc2)cc(OC)c1OC	i	·	·	-1%	·	8%
N/C(=N\OC(=O)CC1CCCCC1)c1cccc(Br)c1	i	5%	16%	1%	-34%	3.2µM*
COc1cccc(C2=CC(=O)C[C@H](c3ccc4c(c3)OCO4)C2)c1OC	i	7%	12%	6%	-2%	13µM*
